How the values were obtained:
Test in all cases: DAPPL (digital affinity profiling via proximity ligation, sequencing); 10 mM Tris-HCl pH 7.5, 50 mM NaCl, 1 mM DTT, 4% glycerol, room temperature, 30 min; GST-TFs on glutathione beads, 16-mer random dsDNA library, 0.1% formaldehyde crosslink after washing; high values mean tight binding
FEV = molecular target: T1, FEV (Homo sapiens, UniProt Q99581 1-238); conditions: protein: recombinant; tags: N-terminal GST; dsDNA, one strand shown
T1 sequence: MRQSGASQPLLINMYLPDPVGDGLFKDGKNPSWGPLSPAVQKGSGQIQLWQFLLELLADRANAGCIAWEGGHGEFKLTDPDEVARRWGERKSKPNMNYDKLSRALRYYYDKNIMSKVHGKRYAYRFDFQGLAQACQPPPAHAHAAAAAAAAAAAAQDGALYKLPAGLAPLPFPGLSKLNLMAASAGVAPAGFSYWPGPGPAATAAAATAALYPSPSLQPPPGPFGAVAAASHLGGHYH
Method in brief: (§1)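 Binding signal is each hexamer's read frequency for a factor divided by its frequency in the tag-only sample. The factors were GST-fused human transcription factors from yeast, captured on glutathione beads, DNA-barcoded and pooled with that sample. Pools were incubated with 200 nmole of a random double-stranded 16-mer DNA library in Tris/NaCl/DTT/glycerol buffer at room temperature for 30 min, then washed, crosslinked with 0.1% formaldehyde, proximity-ligated with BsaI/T4 ligase (1 h, 37 °C), PCR-amplified and sequenced on an Illumina NextSeq500.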

ETV5 = ETV5 (Homo sapiens, UniProt P41161 1-510); conditions: protein: recombinant; tags: N-terminal GST; dsDNA, one strand shown
Method in brief: as §1

HSF1 = HSF1 (Homo sapiens, UniProt Q00613 1-529); conditions: protein: recombinant; tags: N-terminal GST; chain copies: 3; dsDNA, one strand shown
Method in brief: as §1

SPIC = molecular target: T2, SPIC (Homo sapiens, UniProt Q8N5J4 1-248); conditions: protein: recombinant; tags: N-terminal GST; dsDNA, one strand shown
T2 sequence: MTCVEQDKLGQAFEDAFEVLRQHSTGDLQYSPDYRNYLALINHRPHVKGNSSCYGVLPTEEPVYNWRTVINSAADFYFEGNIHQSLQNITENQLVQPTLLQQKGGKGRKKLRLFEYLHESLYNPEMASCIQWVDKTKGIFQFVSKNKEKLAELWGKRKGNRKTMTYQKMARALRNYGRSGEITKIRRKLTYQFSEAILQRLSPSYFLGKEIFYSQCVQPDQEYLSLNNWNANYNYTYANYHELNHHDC
Method in brief: as §1

ELF4 = ELF4 (Homo sapiens, UniProt Q99607 1-663); conditions: protein: recombinant; tags: N-terminal GST; dsDNA, one strand shown
Method in brief: as §1

ELK4 = molecular target: T3, ELK4 (Homo sapiens, UniProt P28324-2 1-405); conditions: protein: recombinant; tags: N-terminal GST; dsDNA, one strand shown
T3 sequence: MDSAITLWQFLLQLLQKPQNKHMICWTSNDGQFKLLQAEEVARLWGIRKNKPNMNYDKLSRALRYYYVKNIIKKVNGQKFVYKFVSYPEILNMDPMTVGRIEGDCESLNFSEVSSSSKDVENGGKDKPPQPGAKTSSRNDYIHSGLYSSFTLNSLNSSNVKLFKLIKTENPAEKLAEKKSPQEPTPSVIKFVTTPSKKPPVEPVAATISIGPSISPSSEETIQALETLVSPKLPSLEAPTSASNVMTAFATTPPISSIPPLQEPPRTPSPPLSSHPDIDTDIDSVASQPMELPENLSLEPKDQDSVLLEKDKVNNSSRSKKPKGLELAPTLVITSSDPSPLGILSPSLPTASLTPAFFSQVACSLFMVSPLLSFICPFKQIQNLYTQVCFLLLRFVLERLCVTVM
Method in brief: as §1

ETV2 = molecular target: T4, ETV2 (Homo sapiens, UniProt O00321 1-342); conditions: protein: recombinant; tags: N-terminal GST; dsDNA, one strand shown
T4 sequence: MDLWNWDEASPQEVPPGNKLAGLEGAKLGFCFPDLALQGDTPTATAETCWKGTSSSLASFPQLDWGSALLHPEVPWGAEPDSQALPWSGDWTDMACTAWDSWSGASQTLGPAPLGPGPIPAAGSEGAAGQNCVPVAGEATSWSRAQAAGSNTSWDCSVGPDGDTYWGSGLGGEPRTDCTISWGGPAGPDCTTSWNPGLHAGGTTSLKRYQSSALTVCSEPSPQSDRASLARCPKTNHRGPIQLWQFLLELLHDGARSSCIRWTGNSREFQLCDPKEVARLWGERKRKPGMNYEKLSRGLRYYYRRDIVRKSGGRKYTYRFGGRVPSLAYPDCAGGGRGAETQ
Method in brief: as §1

ELF3 = molecular target: T5, ELF3 (Homo sapiens, UniProt P78545 1-371); conditions: protein: recombinant; tags: N-terminal GST; dsDNA, one strand shown
T5 sequence: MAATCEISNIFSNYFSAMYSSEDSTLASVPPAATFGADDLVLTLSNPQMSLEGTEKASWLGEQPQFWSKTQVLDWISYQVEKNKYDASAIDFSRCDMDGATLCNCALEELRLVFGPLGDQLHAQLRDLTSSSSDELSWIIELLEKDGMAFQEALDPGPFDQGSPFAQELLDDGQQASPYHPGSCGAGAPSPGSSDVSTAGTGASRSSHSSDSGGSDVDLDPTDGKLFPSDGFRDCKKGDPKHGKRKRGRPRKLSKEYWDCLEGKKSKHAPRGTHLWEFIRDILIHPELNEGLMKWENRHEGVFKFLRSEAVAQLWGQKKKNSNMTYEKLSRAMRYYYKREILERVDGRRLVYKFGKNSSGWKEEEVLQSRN
Method in brief: as §1

CRX = CRX (Homo sapiens, UniProt O43186 1-299); conditions: protein: recombinant; tags: N-terminal GST; dsDNA, one strand shown
Method in brief: as §1

ETV1 = ETV1 (Homo sapiens, UniProt P50549 1-477); conditions: protein: recombinant; tags: N-terminal GST; dsDNA, one strand shown
Method in brief: as §1

ERF = molecular target: T6, ERF (Homo sapiens, UniProt P50548 1-548); conditions: protein: recombinant; tags: N-terminal GST; dsDNA, one strand shown
T6 sequence: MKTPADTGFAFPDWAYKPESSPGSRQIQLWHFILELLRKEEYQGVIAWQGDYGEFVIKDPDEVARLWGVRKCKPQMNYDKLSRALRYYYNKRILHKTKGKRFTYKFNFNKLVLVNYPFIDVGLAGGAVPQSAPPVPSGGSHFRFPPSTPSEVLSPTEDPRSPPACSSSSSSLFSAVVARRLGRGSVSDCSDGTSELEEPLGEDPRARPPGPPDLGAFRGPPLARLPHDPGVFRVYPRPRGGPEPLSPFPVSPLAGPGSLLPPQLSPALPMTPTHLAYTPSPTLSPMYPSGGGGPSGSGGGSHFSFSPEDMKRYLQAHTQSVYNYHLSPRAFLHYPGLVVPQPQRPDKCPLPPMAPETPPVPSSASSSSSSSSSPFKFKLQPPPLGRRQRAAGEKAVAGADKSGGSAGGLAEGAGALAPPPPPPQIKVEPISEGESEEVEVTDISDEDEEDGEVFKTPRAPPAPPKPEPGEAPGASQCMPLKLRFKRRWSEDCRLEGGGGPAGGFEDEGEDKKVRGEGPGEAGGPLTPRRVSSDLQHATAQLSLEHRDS
Method in brief: as §1

ETV3L = molecular target: T7, ETV3L (Homo sapiens, UniProt Q6ZN32 1-361); conditions: protein: recombinant; tags: N-terminal GST; dsDNA, one strand shown
T7 sequence: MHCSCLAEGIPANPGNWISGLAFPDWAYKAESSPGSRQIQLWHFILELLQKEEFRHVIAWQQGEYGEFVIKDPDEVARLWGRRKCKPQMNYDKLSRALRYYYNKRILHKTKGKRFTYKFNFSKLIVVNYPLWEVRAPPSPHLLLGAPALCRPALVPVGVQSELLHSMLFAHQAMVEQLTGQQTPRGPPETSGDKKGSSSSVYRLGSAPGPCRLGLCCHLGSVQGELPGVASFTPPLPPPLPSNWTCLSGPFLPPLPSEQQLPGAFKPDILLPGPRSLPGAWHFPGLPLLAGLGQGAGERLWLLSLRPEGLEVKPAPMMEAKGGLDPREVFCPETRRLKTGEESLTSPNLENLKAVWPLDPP
Method in brief: as §1

ETS2 = molecular target: T8, ETS2 (Homo sapiens, UniProt P15036 1-469); conditions: protein: recombinant; tags: N-terminal GST; dsDNA, one strand shown
T8 sequence: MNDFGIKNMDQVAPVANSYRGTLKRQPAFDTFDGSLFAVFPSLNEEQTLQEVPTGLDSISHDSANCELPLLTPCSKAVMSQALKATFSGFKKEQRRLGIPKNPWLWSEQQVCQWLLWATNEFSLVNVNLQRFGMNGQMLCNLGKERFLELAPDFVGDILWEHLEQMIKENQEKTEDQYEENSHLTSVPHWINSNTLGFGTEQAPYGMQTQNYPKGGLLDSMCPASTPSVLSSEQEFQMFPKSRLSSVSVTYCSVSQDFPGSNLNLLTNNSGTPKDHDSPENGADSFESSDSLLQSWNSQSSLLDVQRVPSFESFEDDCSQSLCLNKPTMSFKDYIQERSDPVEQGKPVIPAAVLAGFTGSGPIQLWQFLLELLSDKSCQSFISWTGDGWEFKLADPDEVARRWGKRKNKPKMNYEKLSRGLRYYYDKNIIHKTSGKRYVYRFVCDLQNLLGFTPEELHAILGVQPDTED
Method in brief: as §1

SPDEF = molecular target: T9, SPDEF (Homo sapiens, UniProt O95238 1-335); conditions: protein: recombinant; tags: N-terminal GST; dsDNA, one strand shown
T9 sequence: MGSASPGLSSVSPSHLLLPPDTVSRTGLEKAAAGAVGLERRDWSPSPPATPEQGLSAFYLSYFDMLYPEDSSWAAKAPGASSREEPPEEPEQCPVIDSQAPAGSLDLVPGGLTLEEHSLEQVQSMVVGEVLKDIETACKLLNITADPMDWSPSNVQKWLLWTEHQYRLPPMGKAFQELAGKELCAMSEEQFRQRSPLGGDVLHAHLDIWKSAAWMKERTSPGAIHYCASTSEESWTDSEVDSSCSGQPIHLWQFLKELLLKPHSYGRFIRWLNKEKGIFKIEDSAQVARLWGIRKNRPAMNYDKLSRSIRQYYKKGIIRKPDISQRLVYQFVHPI
Method in brief: as §1

ETV7 = molecular target: T10, ETV7 (Homo sapiens, UniProt Q9Y603 1-341); conditions: protein: recombinant; tags: N-terminal GST; dsDNA, one strand shown
T10 sequence: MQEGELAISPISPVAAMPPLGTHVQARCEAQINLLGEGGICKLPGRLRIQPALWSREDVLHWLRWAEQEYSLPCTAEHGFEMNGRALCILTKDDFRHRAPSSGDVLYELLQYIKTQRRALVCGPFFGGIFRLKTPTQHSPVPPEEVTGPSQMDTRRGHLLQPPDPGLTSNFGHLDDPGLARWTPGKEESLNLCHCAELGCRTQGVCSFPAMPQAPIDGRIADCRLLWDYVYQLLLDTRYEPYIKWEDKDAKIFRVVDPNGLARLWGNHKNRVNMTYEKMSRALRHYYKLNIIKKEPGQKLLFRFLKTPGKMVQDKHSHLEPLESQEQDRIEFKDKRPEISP
Method in brief: as §1

ELF5 = molecular target: T11, ELF5 (Homo sapiens, UniProt Q9UKW6-2 1-255); conditions: protein: recombinant; tags: N-terminal GST; dsDNA, one strand shown
T11 sequence: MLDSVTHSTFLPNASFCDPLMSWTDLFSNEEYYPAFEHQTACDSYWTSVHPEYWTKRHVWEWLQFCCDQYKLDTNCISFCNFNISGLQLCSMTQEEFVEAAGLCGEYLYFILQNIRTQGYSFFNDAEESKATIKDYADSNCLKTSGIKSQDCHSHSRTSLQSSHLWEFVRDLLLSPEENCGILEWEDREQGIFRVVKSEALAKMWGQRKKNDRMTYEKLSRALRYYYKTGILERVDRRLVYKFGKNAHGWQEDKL
Method in brief: as §1

ETV3 = molecular target: T12, ETV3 (Homo sapiens, UniProt P41162-2 1-143); conditions: protein: recombinant; tags: N-terminal GST; dsDNA, one strand shown
T12 sequence: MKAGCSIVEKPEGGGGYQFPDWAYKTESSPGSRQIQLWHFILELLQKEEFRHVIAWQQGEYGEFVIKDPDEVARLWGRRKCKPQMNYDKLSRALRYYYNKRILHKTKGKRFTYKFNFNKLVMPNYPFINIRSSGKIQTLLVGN
Method in brief: as §1

ETV6 = ETV6 (Homo sapiens, UniProt P41212 1-452); conditions: protein: recombinant; tags: N-terminal GST; dsDNA, one strand shown
Method in brief: as §1

HSF1, sequence (Q00613 whole entry): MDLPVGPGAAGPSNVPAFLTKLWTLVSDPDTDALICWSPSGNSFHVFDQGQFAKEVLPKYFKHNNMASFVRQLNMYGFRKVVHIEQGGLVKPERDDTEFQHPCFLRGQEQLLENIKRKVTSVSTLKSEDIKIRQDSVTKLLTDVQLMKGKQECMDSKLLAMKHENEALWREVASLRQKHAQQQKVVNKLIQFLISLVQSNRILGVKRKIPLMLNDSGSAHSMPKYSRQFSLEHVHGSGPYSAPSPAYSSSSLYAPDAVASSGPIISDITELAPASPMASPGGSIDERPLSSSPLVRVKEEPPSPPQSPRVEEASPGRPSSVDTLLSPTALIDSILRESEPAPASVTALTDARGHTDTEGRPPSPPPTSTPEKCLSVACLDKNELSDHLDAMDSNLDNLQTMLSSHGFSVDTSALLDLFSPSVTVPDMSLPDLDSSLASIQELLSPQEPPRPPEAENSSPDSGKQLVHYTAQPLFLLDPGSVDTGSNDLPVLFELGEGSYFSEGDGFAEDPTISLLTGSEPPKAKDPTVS
ETV1, sequence (P50549 whole entry): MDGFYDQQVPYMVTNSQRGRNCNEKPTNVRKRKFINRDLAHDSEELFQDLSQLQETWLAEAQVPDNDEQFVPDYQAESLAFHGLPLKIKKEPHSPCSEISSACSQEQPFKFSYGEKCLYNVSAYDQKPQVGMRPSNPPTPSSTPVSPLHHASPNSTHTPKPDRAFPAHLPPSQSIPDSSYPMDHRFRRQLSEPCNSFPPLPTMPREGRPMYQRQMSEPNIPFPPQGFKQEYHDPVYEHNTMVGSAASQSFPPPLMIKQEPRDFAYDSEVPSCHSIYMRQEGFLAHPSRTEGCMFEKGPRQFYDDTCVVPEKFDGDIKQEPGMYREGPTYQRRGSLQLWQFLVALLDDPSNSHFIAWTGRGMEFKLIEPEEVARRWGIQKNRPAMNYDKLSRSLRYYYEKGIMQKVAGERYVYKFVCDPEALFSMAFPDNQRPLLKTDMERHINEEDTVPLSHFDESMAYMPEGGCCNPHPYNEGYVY
ETV5, sequence (P41161 whole entry): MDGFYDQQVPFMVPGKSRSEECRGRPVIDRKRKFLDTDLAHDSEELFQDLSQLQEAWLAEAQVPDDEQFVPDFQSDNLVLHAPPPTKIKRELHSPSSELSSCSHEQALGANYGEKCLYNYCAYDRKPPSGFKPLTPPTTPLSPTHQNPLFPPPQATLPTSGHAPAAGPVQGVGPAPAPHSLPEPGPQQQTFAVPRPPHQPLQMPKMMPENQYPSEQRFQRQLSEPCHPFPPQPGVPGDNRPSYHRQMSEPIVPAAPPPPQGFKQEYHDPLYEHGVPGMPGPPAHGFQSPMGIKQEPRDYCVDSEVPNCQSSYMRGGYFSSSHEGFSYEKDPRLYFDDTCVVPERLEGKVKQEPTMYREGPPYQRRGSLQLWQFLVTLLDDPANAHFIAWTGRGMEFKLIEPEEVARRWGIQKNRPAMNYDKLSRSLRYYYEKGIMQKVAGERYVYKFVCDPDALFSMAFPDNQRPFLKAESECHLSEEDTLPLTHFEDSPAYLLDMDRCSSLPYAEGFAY
ETV6, sequence (P41212 whole entry): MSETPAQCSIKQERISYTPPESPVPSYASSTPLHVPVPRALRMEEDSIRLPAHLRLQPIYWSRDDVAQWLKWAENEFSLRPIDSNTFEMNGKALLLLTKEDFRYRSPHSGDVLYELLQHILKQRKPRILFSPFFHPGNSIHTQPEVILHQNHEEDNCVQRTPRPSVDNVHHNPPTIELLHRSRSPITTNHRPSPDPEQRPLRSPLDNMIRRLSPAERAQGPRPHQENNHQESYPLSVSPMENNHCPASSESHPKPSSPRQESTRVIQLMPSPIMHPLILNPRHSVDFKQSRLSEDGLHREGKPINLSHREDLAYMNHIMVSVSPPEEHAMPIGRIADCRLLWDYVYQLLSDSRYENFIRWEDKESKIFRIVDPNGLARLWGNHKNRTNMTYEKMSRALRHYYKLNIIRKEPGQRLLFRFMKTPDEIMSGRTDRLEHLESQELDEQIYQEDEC
ELF4, sequence (Q99607 whole entry): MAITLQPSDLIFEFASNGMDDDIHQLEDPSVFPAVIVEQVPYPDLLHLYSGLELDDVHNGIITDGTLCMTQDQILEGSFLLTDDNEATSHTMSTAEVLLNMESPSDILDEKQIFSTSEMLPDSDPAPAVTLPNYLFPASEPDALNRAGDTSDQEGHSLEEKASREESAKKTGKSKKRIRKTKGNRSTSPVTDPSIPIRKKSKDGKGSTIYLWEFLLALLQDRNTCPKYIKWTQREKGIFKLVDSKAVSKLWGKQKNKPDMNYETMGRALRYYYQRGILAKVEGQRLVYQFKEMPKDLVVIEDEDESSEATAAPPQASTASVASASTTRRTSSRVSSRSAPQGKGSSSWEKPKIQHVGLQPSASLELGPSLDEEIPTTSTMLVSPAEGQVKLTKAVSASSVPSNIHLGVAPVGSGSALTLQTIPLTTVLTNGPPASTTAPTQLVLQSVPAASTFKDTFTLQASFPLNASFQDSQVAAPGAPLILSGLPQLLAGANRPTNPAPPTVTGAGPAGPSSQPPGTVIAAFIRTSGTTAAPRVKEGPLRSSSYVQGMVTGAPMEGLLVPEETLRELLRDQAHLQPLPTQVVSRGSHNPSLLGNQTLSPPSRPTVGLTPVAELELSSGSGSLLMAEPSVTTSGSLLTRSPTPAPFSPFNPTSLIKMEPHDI
CRX, sequence (O43186 whole entry): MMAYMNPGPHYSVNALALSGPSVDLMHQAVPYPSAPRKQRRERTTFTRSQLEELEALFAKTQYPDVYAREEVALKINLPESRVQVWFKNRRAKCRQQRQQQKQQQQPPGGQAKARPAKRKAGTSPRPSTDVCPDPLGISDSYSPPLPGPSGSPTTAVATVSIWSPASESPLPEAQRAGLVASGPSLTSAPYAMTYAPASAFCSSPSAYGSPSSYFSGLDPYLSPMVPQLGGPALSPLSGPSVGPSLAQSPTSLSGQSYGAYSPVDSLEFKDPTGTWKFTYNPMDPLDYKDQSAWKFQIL

Sequence	binding signal (FEV)	binding signal (ETV5)	binding signal (HSF1)	binding signal (SPIC)	binding signal (ELF4)	binding signal (ELK4)	binding signal (ETV2)	binding signal (ELF3)	binding signal (CRX)	binding signal (ETV1)	binding signal (ERF)	binding signal (ETV3L)	binding signal (ETS2)	binding signal (SPDEF)	binding signal (ETV7)	binding signal (ELF5)	binding signal (ETV3)	binding signal (ETV6)
CTCGCT	1.67 fold enrichment (6-mer frequency, TF over GST control)	1.66 fold enrichment (6-mer frequency, TF over GST control)	1.66 fold enrichment (6-mer frequency, TF over GST control)	1.76 fold enrichment (6-mer frequency, TF over GST control)	1.56 fold enrichment (6-mer frequency, TF over GST control)	1.68 fold enrichment (6-mer frequency, TF over GST control)	1.52 fold enrichment (6-mer frequency, TF over GST control)	1.83 fold enrichment (6-mer frequency, TF over GST control)	1.37 fold enrichment (6-mer frequency, TF over GST control)	1.71 fold enrichment (6-mer frequency, TF over GST control)	1.78 fold enrichment (6-mer frequency, TF over GST control)	1.87 fold enrichment (6-mer frequency, TF over GST control)	1.67 fold enrichment (6-mer frequency, TF over GST control)	1.62 fold enrichment (6-mer frequency, TF over GST control)	1.54 fold enrichment (6-mer frequency, TF over GST control)	1.55 fold enrichment (6-mer frequency, TF over GST control)	1.51 fold enrichment (6-mer frequency, TF over GST control)	1.64 fold enrichment (6-mer frequency, TF over GST control)
TATCTA	1.19 fold enrichment (6-mer frequency, TF over GST control)	1.14 fold enrichment (6-mer frequency, TF over GST control)	1.66 fold enrichment (6-mer frequency, TF over GST control)	1.19 fold enrichment (6-mer frequency, TF over GST control)	1.22 fold enrichment (6-mer frequency, TF over GST control)	1.2 fold enrichment (6-mer frequency, TF over GST control)	1.25 fold enrichment (6-mer frequency, TF over GST control)	1.34 fold enrichment (6-mer frequency, TF over GST control)	1.73 fold enrichment (6-mer frequency, TF over GST control)	1.14 fold enrichment (6-mer frequency, TF over GST control)	1.27 fold enrichment (6-mer frequency, TF over GST control)	1.18 fold enrichment (6-mer frequency, TF over GST control)	1.26 fold enrichment (6-mer frequency, TF over GST control)	1.23 fold enrichment (6-mer frequency, TF over GST control)	1.26 fold enrichment (6-mer frequency, TF over GST control)	1.18 fold enrichment (6-mer frequency, TF over GST control)	1.29 fold enrichment (6-mer frequency, TF over GST control)	1.28 fold enrichment (6-mer frequency, TF over GST control)
